# PubChem BioAssay AID1445 (SRMLSC, 2008)
# Hit rate of the full screen: of about 220,000 compounds, about 910 (0.41%) were called active. The list comes from a sample in which actives are over-represented; it also holds similar structures and randomly drawn compounds. Entries with a potency or affinity are not part of this list. Values without a mark were called inactive.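 The calls were made as follows: active = primary inhibition above the hit cutoff, then over 50% inhibition at one or more dose response concentrations (cut at about 23% in these data, passing the limit was not always enough); inconclusive = conflicting primary data, or primary hits not chosen for dose response; inactive = low primary inhibition, or under 50% at every dose.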
# Target: Aminopeptidase N (Plasmodium falciparum (isolate 3D7)) (UniProt O96935)
# Assay: P. falciparum M1AAP inhibitors, biochemical, fluorogenic H-Leu-NHMec substrate, 1536-well (AID 1445);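 also: plate controls were DMSO full reaction for no effect and no enzyme background for full effect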
# Details: recombinant M1AAP, H-Leu-NHMec fluorogenic kinetic assay; at 30 µM, active compounds read high unless noted
# Aminopeptidase N (Plasmodium falciparum (isolate 3D7)), sequence (O96935 whole entry, looked up): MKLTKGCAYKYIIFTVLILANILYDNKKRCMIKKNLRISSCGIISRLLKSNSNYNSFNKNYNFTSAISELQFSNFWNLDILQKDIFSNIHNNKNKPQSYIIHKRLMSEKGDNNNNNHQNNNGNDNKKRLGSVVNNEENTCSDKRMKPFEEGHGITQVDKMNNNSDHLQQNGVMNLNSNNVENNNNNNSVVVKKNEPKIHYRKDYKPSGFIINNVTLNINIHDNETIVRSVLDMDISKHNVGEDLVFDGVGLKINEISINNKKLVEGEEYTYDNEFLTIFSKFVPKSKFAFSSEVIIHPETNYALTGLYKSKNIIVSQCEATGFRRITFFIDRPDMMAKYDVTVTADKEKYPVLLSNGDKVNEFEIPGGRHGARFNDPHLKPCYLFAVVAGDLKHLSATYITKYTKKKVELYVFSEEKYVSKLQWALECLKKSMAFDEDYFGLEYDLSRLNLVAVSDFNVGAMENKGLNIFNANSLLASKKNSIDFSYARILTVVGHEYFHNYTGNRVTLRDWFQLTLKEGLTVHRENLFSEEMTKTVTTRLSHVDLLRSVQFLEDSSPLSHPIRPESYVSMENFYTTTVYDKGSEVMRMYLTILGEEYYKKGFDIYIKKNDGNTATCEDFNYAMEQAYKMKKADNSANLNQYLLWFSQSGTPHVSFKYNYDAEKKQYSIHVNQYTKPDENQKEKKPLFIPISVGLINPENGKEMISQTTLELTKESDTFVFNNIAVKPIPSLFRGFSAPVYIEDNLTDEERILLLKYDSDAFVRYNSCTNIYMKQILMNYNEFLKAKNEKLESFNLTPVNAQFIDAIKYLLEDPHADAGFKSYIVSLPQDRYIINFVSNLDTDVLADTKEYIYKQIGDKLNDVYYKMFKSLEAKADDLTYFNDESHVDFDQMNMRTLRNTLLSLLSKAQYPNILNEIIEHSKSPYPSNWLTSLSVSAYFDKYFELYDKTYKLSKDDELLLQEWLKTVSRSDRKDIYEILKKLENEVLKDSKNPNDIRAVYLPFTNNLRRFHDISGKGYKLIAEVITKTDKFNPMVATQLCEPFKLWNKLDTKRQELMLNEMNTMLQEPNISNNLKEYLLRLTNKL
row,Compound,inhibition
1,CCN=C1SC(CC(=O)NCCc2ccc(OC)c(OC)c2)C(=O)N1CC (centres undefined),-3.87%
2,CCCS(=O)(=O)N1CCCC(C(=O)NCc2ccc3c(c2)OCO3)C1 (centres undefined),4.51%
3,Cc1ccc(-c2csc3ncnc(SCC(=O)O)c23)cc1,-4.79%
4,Cc1ccc2c(c1)-c1c(cnn1CC(=O)O)CO2,0.53%
5,CCOc1ccc(N2C(=O)c3ccccc3C2=O)cc1,-0.53%
6,CCOc1ccc(NC(=O)C/C(N)=N/O)cc1,-8.44%
7,COc1ccc(/C(C)=N\Nc2nc(-c3ccc(Cl)cc3)cc(C(F)(F)F)n2)cc1OC,-2.08%
8,CN(C)C1=NC(=O)/C(=C\c2ccccc2)S1,3.5%
9,COC(=O)c1noc(C)c1-c1ccnn1C(=O)c1ccc(C)cc1,5.18%
10,N#CCSc1nnc(Cc2cccs2)n1C1CCCCC1,1.61%
11,CCC(=O)N1CCN(C(=O)CC)C1c1ccccc1,1.3%
12,COc1cc(C=O)ccc1OS(=O)(=O)c1ccc(NC(C)=O)cc1,7.57%
13,COc1ccc(/C=C2/SC(=O)N(CCC(=O)Nc3ccccc3)C2=O)cc1OC,-3.04%
14,O=C(COc1cc(F)ccc1[N+](=O)[O-])Nc1ccc(N2CCOCC2)cc1,1.97%
15,CCOC(=O)c1[nH]c2ccc(Br)cc2c1NC(=O)CCN1CCOCC1,4.62%
16,O=C(NNC(=O)c1ccc2ccccc2c1O)c1ccccc1Cl,25.2% (active)
17,COc1ccccc1CNC(=O)CN1CCC(NC(=O)c2ccccc2F)CC1,8.21%
18,COC(=O)c1c(C(=O)OC)c(-c2cccc(Cl)c2)n2c1CS(=O)C2 (centres undefined),12.7%
19,CCN(CC)S(=O)(=O)c1ccc(N/N=C/c2ccccc2OCC(=O)O)c([N+](=O)[O-])c1,11.3%
20,COc1ccc(-c2nnc(SCC(=O)Nc3ccccc3)n2C)cc1,0.31%
21,CN1CCN(Cc2nc3ccccc3c(=O)n2Cc2nc(-c3ccc([N+](=O)[O-])cc3)cs2)CC1,11.9%
22,CCn1c(COc2cccc(OC)c2)nnc1SCC(=O)Nc1cccc(OC)c1,-3.8%
23,O=C1CN2C(=Nc3ccc(Br)cc3C2c2ccccc2)CCN1 (centres undefined),3.13%
24,CCOCCCNc1nc2c(C)cccn2c(=O)c1/C=C1\SC(=S)N(C(C)CC)C1=O (centres undefined),3.39%

row,Compound,inhibition
1,CCCCc1nc(NCCNC(=O)c2ccccc2)c(C#N)c2c1CSC(C)(C)C2,24.4% (active)
2,O=c1c2ccccc2nc(SCc2cn3ccsc3n2)n1-c1ccccc1,14.2%
3,COc1ccc(OCCC(=O)OCC(=O)Nc2cccc(Br)c2)cc1,2.82%
4,O=C(Cn1cnc2c(nnn2Cc2ccccc2)c1=O)c1ccc(Cl)cc1,2.57%
5,O=C(CCCCn1c(=O)[nH]c2ccccc2c1=O)NCCc1c[nH]c2ccccc12,3.37%
6,Cc1ccsc1/C=N/NC(=O)c1ccc(-n2cccc2)cc1,-0.71%
7,COC(=O)c1ccc(OC(=O)CCN2c3ccccc3Sc3ccccc32)cc1,-4.42%
8,COc1ccccc1NS(=O)(=O)c1cccc(NC(=O)Nc2ccccc2)c1,2.5%
9,Cc1cc2c(c(SCC(N)=O)n1)C(=O)OC2,0.63%
10,CCOC(=O)C1=NN(c2ccccc2)C2=NC(C)=C(C(=O)OC)C(c3ccc(C)cc3)N12 (centres undefined),8.08%
11,CC(=O)Oc1c(-c2ccco2)oc2ccccc2c1=O,30.4%
12,CN(C(=O)c1cnc2n(c1=O)CCS2)C1CCCCC1,7.72%
13,Nc1cc(-c2ccccc2)nn1Cc1ccc(Cl)cc1,25.7% (active)
14,CC(=O)c1sc2nc(C)cc(C)c2c1N,3.82%
15,Cc1c(Cl)cnc(NC(=O)CSc2nncs2)c1Cl,-1.74%
16,CCOC(=O)c1cccc(Nc2ncnc3ccccc23)c1,6.34%
17,N#Cc1nc(-c2ccco2)oc1NCCCN1CCOCC1,6.97%
18,O=C(CN1CCN(c2ccccc2)CC1)Nc1nnc(-c2ccccc2)s1,-5.83%
19,COc1ccc(NC(=O)c2oc3ccccc3c2NC(=O)c2ccc3c(c2)OCO3)cc1,2.18%
20,O=C(N[C@@H](Cc1ccc(O)cc1)C(=O)O)C(c1ccccc1)c1ccccc1,1.32%
21,CCN(Cc1ccccc1)C(=O)c1cc(COc2c(F)cccc2F)on1,5%
22,N#C/C(=C\c1ccc(O)c(O)c1)S(=O)(=O)c1ccccc1,24.6% (active)
23,Cc1cccc(C)c1OCC(=O)Nc1cccc(-c2nnc(-c3ccccc3)o2)c1,1.97%
24,Cc1cc(C(=O)Nc2sc3c(c2C#N)CCCC3)no1,8.77%

row,Compound,inhibition
1,COCc1cc(C)n(CC(=O)OC)c(=O)c1C#N,6.13%
2,CC(C)(C)NC(=O)CSc1nnc(SCC(=O)NC(C)(C)C)s1,1.09%
3,O=C(CSc1nc2nc(-c3cccs3)cc(C(F)(F)F)c2c(=O)[nH]1)Nc1ccc(F)c(F)c1,12.9%
4,CCCCC(=O)NC(NC(=O)CCCC)c1ccc(OCC(C)C)c(OC)c1,4.4%
5,CS(=O)(=O)N1CCCC(C(=O)c2cccc(Cl)c2)C1 (centres undefined),-1.4%
6,O=C(O)CCC(=O)N1N=C(c2ccccc2)CC1c1ccc2nccnc2c1 (centres undefined),12%
7,COc1ccc(CCNC(=O)c2cc(-c3ccc(C)c(C)c3O)n[nH]2)cc1OC,0.7%
8,CC(C)CCNC(=O)NC(=O)COC(=O)C1=COCCO1,-7.85%
9,CCOCCCNS(=O)(=O)c1ccc(OC)c(Cl)c1Cl,-1.01%
10,O=C(CSc1nnc(-c2ccccn2)n1Cc1ccccc1)N1CCOCC1,2.23%
11,CN(C)S(=O)(=O)c1ccc(C(=O)N2CCN=C2SCc2cccnc2)cc1,-3.94%
12,Cc1cccc(NC(=S)NC(NC(=O)c2ccco2)C(Cl)(Cl)Cl)c1 (centres undefined),18.2%
13,COc1ccc(N2CCN(C(=O)CN3C(=O)C4CC=CCC4C3=O)CC2)cc1 (centres undefined),-0.46%
14,CCCCn1c(C)csc1=Nc1cccnc1,4.71%
15,COc1ccc(NC(=O)C2CCCN2C(=O)Nc2cccc(F)c2)cc1 (centres undefined),6.92%
16,CCN1C(=O)C2(C(C#N)=C(N)Oc3n[nH]c(-c4ccc(Cl)cc4)c32)c2ccccc21 (centres undefined),-0.38%
17,CCc1c(C)c2cc(Cl)c(O)c(CN(C)C)c2oc1=O,-5.92%
18,Cc1ccc(SCC(=O)Nc2ccccc2C(=O)O)cc1,-0.6%
19,CCC(C(=O)Nc1ccncc1)c1ccccc1 (centres undefined),2.45%
20,Nc1cc(N)nc(SCc2cccnc2)n1,-6.1%
21,COc1ccc(/C=N/NC(=O)c2ccc(N)cc2)cc1Cn1cc([N+](=O)[O-])cn1,16.6%
22,COCCN(CCOC)Cc1c(O)ccc2c3c(c(=O)oc12)CCC3,4.7%
23,CC(=O)c1sc(NC(=O)CCCOc2ccc(Cl)cc2)nc1C,-3.27%
24,Cc1ccc(NC(=O)C2=C(O)c3sccc3N(C)S2(=O)=O)cc1,8.43%

row,Compound,inhibition
1,O=C(NCc1ccc2c(c1)OCO2)C1CCN(S(=O)(=O)N2CCCCC2)CC1,10.8%
2,O=C(COC(=O)Cc1ccc(S(=O)(=O)N2CCOCC2)s1)NCCc1ccccc1,5.27%
3,CC(=O)Nc1ccc(NC(=O)CSc2nc3nc(-c4cccs4)cc(C(F)(F)F)c3c(=O)[nH]2)cc1,13.8%
4,CSc1nc2c(c(=O)n1-c1ccccc1)SCC2,9.44%
5,COCCn1c(-c2ccco2)nc2nc3ccccc3nc21,22.9%
6,CC1=CC2=NC(=O)CC(C)(C(=O)N(CC(=O)NC(C)C)C3CCCC3)N2C=C1 (centres undefined),1.08%
7,O=C(CCNC(=O)c1ccccc1Cl)Nc1ccc(S(=O)(=O)Nc2ncccn2)cc1,-2.53%
8,O=C(N/N=C/c1ccc([N+](=O)[O-])o1)c1cc2c(ccc3ccccc32)o1,5.62%
9,O=C(Nc1ccccc1N1CCCC1)c1cccc(Cl)c1Cl,5.02%
10,CCOc1ccc(/C=C2\SC(=S)N(C)C2=O)cc1OC,9.35%
11,CC(=O)C1=C(O)C(=O)N(C2CCCCC2)C1c1ccccc1 (centres undefined),10.2%
12,Cc1ccc(NC(NC(=O)c2ccccc2[N+](=O)[O-])C(Cl)(Cl)Cl)cc1 (centres undefined),7.36%
13,Cc1ccc(NC(=O)Cn2c(/C=C/c3ccccc3)nc3ccccc32)cc1C,7.46%
14,CCCNc1ncccc1C(N)=O,-1.06%
15,Cn1c(=O)c(C(=O)COc2ccc(F)cc2Cl)c(N)n(Cc2ccccc2)c1=O,6.9%
16,NNC(=O)C1CC1c1ccccc1 (centres undefined),-1.25%
17,CCC(=O)c1c(NC(C)C)cc(C)oc1=O,2.35%
18,C=CCn1c(=O)/c(=C/c2ccc(Cl)cc2)s/c1=C(/C#N)c1nnc2n1CCCCC2,21.5%
19,O=C(CCC(=O)Nc1ccc(Br)cc1)N/N=C/c1cc([N+](=O)[O-])ccc1O,13.8%
20,CC(Sc1nnc2ccccn12)C(=O)N1CCc2ccccc2C1 (centres undefined),2.85%
21,COCCCN1C(=O)c2[nH]nc(-c3cc(C)cc(C)c3O)c2C1c1ccc(O)c(OC)c1 (centres undefined),6.71%
22,CC(=O)CCc1c(C)nc2ccc(C(=O)O)cc2c1Cl,11.9%
